UDG counterscr: UDG inhibition counter-screen | Potency, µM (titrated, usually from 115 µM), usual class: inhibitors | actives 0.14% (n = 91,000) | FRET deamination/UDG coupled assay, UDG read, 4 h | AID 1347430; further: nearly all actives have a fitted effect of over 65% in size
AID inh: inhibitors of human activation induced cytidine deaminase. AID deamination FRET fluorescence, UDG-coupled, 4 h. Potency, µM (titrated, usually from 115 µM), usual class: inhibitors. actives 0.32% (n = 91,000). Q9GZX7; further: nearly all actives have a fitted effect of over 25% in size
Target sequence (Q9GZX7 whole entry, looked up): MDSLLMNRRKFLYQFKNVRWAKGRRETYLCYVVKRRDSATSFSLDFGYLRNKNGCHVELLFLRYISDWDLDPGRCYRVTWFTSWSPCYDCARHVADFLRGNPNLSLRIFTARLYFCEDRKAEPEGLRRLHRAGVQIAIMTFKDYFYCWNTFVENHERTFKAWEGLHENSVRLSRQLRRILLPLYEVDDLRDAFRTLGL
Of the large screens only hits and unclear results are named; the others gave an inactive call. Compounds with a hit are over-represented: about 0.4% of the library has one in this group of screens. The call rests on the fitted dose curve; in most records, active means well fitted curve in the direction sought with a large enough effect; inconclusive means small, poorly fitted or top-dose-only effect, or another doubt; inactive means no such curve, though single readings can be large; an effect the other way counts as inactive or inconclusive.

CC(=O)c1ccc(OC(=O)C2(c3ccccc3)CCC2)cc1	none
C#CCN(CC(=O)NC(=O)NCC)C1CCCCC1	none
Cc1cc(C)n(-c2nc3ccccc3nc2N2CCN(S(=O)(=O)c3ccc4ccccc4c3)CC2)n1	UDG counterscr 89µM
Cc1cccc(N2CCN(C(=O)CCS(=O)(=O)c3ccc4c(c3)CC(=O)N4C)CC2C)c1 (stereo unspecified)	UDG counterscr 79µM
CC(Sc1nc(C(F)(F)F)nc2ccccc12)C(=O)NCC1CCCCC1 (stereo unspecified)	none
CCN(CC)CC1CCN(C(=O)/C=C/c2ccc(C#N)cc2)CC1	none
Cc1cc2c(C)c(C)[nH]c2cc1Br	none

Source: PubChem BioAssay (National Center for Advancing Translational Sciences (NCATS))
